# Assay results reported in PubChem BioAssay AID1376 (SRMLSC, 2008).
# The campaign covered roughly 220,000 compounds. About 530 (0.24%) were called active. What follows is part of a selection rich in actives, with near analogues and random picks from the rest. Results with a measured potency or affinity are listed apart. A number with no mark means an inactive call. No stated cut-off is given here; in the data, active means inhibition above about 13%; inconclusive means no clear call, values can overlap the other calls; inactive means below that.
# Target: Bifunctional protein GlmU (Mycobacterium tuberculosis (strain ATCC 25618 / H37Rv)) (UniProt P9WMN3)
# Assay: inhibition of mycobacterial GlmU enzyme – biochemical, glucosamine-1-phosphate acetyltransferase (AID 1376);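 further: 0% = complete reaction with vehicle and 100% = reaction without substrate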
# Details: M. tuberculosis GlmU acetyltransferase enzyme assay; hits give high values;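 tested at 30 µM in the primary screen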
# Chain of Bifunctional protein GlmU (Mycobacterium tuberculosis (strain ATCC 25618 / H37Rv)) (P9WMN3 whole entry, looked up): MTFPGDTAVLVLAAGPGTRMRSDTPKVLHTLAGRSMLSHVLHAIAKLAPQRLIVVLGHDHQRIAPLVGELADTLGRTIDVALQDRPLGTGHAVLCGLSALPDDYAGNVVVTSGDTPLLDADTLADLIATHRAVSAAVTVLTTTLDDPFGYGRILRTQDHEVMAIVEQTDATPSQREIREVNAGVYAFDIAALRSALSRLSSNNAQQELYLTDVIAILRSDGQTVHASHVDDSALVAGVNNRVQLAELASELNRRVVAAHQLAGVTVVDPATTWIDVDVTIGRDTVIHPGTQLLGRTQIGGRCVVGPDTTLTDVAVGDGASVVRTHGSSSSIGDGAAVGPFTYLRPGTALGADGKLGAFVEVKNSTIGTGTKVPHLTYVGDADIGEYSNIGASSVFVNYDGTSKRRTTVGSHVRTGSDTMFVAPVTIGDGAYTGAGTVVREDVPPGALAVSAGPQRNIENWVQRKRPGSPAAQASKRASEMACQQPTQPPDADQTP
row,Compound,inhibition
1,c1cnc2ccc(C(c3nnnn3C3CCCCC3)N3CCN4CCCC4C3)cc2c1 (stereo not given),-1.69%
2,N=C1/C(=C\c2ccc(SCc3ccco3)o2)C(=O)N=C2SC=NN12,8.44%
3,CCn1c(C)nc2cc(C(=O)N/N=C/c3cccc(O)c3O)ccc21,-2.26%
4,CCS(=O)(=O)Nc1ccc(-c2nc3cccnc3s2)cc1,0.1%
5,CCOC(=O)c1cc(-c2ccc(/C=C3/C(=O)NC(=O)C(C#N)=C3C)o2)ccc1Cl,-3.05%
6,O=C(CSc1nnc(-c2ccccc2Cl)n1Cc1ccco1)Nc1ccc2c(c1)OCCO2,-6.82%
7,O=C(CSc1nnc(-c2ccco2)c(-c2ccco2)n1)Nc1ccccc1,13.4% (active)
8,N/C(=N\O)c1ccc(NC(=O)c2cccs2)cc1,4.24%
9,O=C1OC(c2cccs2)=N/C1=C/c1ccc(-c2cccc(C(=O)O)c2)o1,18.7% (active)
10,CCCCN(CC)CCNC(=O)CN(C)S(=O)(=O)c1ccc2c(c1)c(=O)n(C)c(=O)n2C,20.9% (active)
11,Cn1c2ccccc2c2cc(C(=O)N3CCN(CCO)CC3)sc21,12.8% (active)
12,O=C(CSc1nnc(-c2ccncc2)n1Cc1ccco1)Nc1nc(-c2ccccc2)cs1,-0.09%
13,COc1ccc(OC)c2c1C(=O)C(Cl)=C(Cl)C2=O,15.7% (active)
14,CCOc1ccccc1N1CSC2=C(C#N)C(c3c(OC)ccc4ccccc34)CC(=O)N2C1 (stereo not given),3.43%
15,COc1ccc(C2CC(=O)c3cc(OC)c(OC)cc32)cc1OC (stereo not given),-0.52%
16,COc1cccc(NS(=O)(=O)c2ccc3c(c2)C2C=CCC2C(c2ccc(C(=O)O)cc2)N3)c1 (stereo not given),13.1% (active)
17,Cc1ccc(-n2nc3c(c2NC(=O)c2ccc4c(c2)OCO4)CSC3)cc1,-1.67%
18,CCOc1ccc(N=Nc2c(=O)[nH]n3c(=O)c4c([nH]c23)CCCC4)cc1,4.96%
19,COc1ccc(NC(=O)CCS(=O)(=O)c2ccc3c(c2)CCCN3C(C)=O)cc1Cl,-0.45%
20,CCN(CC)c1ccc(C=C2C(=O)OC3(CCCC3)OC2=O)cc1,-0.14%
21,CC1CCc2sc(C(=O)OCC(=O)NCc3ccccc3)cc2C1 (stereo not given),-4.45%
22,Cc1ccccc1Nc1nc(N)nc(COC(=O)c2cccn2C)n1,2.68%
23,COC(=O)CCN(C(=O)c1cc([N+](=O)[O-])cc([N+](=O)[O-])c1)c1ccccn1,9.11%
24,CN(CCC1CCOCC1)Cc1nc(Cc2ccccc2F)no1,3.72%

row,Compound,inhibition
1,O=C(NC1CCCCC1)Oc1cc2oc(=O)sc2cc1Br,-0.42%
2,O=C1OC(c2cccs2)=N/C1=C\c1ccc(-c2ccccc2Cl)o1,7.66%
3,CCN(CC)c1ccc(C(=O)O)cc1,-1.49%
4,O=C(Nc1cccc(Cl)c1)Nc1nnc(CSCCOc2ccc(Cl)cc2)s1,-7.81%
5,O=C(NCC(=O)N(c1ccccc1)C(C(=O)NC1CCCCC1)c1cccnc1)c1cccs1 (stereo not given),-3.93%
6,Cc1nc([N+](=O)[O-])cn1-c1nc2ccccn2c1[N+](=O)[O-],-6.37%
7,Cc1nn(Cc2ccccc2)c(=O)n1N(C)c1ncc(C(F)(F)F)cc1Cl,-3.42%
8,CC1=C(C/C(C)=C/c2ccccc2)/C(=C/CO)[C@H](O)[C@](C)(O)C12CC2,13.9% (active)
9,Cc1cc(NC(=O)CSC2=Nc3ccccc3C3=NC(Cc4ccccc4)C(=O)N23)n[nH]1 (stereo not given),-1.18%
10,COc1ccc(/C=C2\SC(=O)N(CC(=O)NNC(=O)c3ccccc3O)C2=O)cc1,6.62%
11,CC(=O)Nc1ccc(NC(=O)COC(=O)[C@@H](NC(=O)c2ccc(F)cc2)C(C)C)cc1,-1.53%
12,Cc1sc2nc(SCc3ccccc3)n(Cc3ccco3)c(=O)c2c1C,-1.04%
13,O=C1c2ccccc2C(=O)N1/N=C/c1ccc(O)c(O)c1O,10.8%
14,COc1ccc(-c2c3c(=O)n(C)c(=O)n(C)c3cn2-c2ccc(O)cc2)cc1,-0.66%
15,CC(=O)Nc1ccc(Nc2nc(C)c([N+](=O)[O-])c(Nc3ccccc3)n2)cc1,5.98%
16,Cc1ccc(CCNC(=O)CCS(=O)(=O)c2ccc(Br)cc2)cc1,-0.29%
17,Cc1ccc(-n2c(N)c(C(=O)N3CCOCC3)sc2=S)cc1,-2.93%
18,CC(C)N1CCc2c(sc(NC(=O)c3cc(-c4cccs4)nc4ccccc34)c2C(N)=O)C1,-3.1%
19,Cc1cc(S(=O)(=O)NCc2ccccc2)ccc1OCC(=O)N1CCOCC1,0.4%
20,O=C(Cn1cnc2ccccc2c1=O)N1CCN(c2ccccc2)CC1,5.67%
21,COc1ccc2nc3sc(C(=O)NCCN4CCc5ccccc5C4)cc3cc2c1,15% (active)
22,COC(=O)C1C(c2ccccc2)C=CC(c2ccccc2)C1C(=O)O (stereo not given),2.66%
23,CCS(=O)(=O)Nc1ccc(C2=NN(C(=S)Nc3ccccc3)C(c3ccco3)C2)cc1 (stereo not given),-0.65%
24,Cc1cc(C(=O)CS(=O)(=O)c2ccccc2)cc(C)c1OC(=O)N(C)C,0.59%

row,Compound,inhibition
1,Nc1ccc2nc3c(=O)n(C4CCCCC4)c(=O)[nH]c3nc2c1,-0.52%
2,COc1cc2c(cc1NC(=O)Cn1cnc3c1c(=O)n(C)c(=O)n3C)oc1ccccc12,9.92%
3,Cn1c(SCC(=O)c2ccc3c(c2)NC(=O)CO3)nc2ccccc21,-5.28%
4,COc1ccccc1CNC(=O)CCS(=O)(=O)c1ccc2c(c1)CCCN2C(C)=O,15.2% (active)
5,CCOC(=O)Cc1csc(NC(=O)c2cc(C)cc(C)c2)n1,-2.68%
6,CCCNCc1cc(Br)ccc1OCC(=O)NCCc1ccccc1,0.38%
7,Cc1cc2nccc(-c3ccccn3)n2n1,-6.43%
8,CC12CCC(C(=O)NCc3ccccc3Cl)(OC1=O)C2(C)C (stereo not given),0.28%
9,O=c1cc(Cl)[nH]c(=O)n1CCNc1ncc(C(F)(F)F)cc1Cl,-0.65%
10,CN(Cc1ccncc1)C1CC(=O)N(c2ccc(F)cc2)C1=O (stereo not given),5.02%
11,Oc1c(C(c2ccccc2Cl)N2CCCC2)ccc2cccnc12 (stereo not given),-1.53%
12,COc1ccc(-c2noc(CSc3nc(-c4ccccc4)cc(=O)[nH]3)n2)cc1OC,2.31%
13,N#Cc1cccc(C#N)c1N1CCC(C#N)CC1,-4.3%
14,Cc1noc(C)c1C(=O)N1CCc2ccccc21,12.9% (active)
15,Cc1ccc(-n2c(COc3cccc(C)c3)n[nH]c2=S)cc1,1.39%
16,O=C1N=c2ccccc2=C1c1sc(Nc2ccc(O)cc2)nc1O,6.45%
17,C(=N/N1CCN(c2ccccc2)CC1)/c1ccncc1,-0.53%
18,COc1cc(N(C(=O)Cc2cccs2)C(C(=O)NC2CCCCC2)c2cccc(OC)c2OC)ccc1-n1cnnn1 (stereo not given),-6.93%
19,Nc1c(C(=O)NCC2CCCO2)sc2nc3c(c(-c4ccco4)c12)CC/C3=C\c1ccco1 (stereo not given),12.4%
20,COc1ccc(OCC(=O)c2c(O)c3ccccc3oc2=O)cc1,13.8% (active)
21,NC(=O)c1ccccc1NC(=O)CS(=O)(=O)Cc1ccccc1,14.6% (active)
22,Cc1ccc(C(=O)OC2OC(=O)C(Cl)=C2N2CCOCC2)cc1 (stereo not given),7.25%
23,COc1ccc(NC(=O)Nc2ccccn2)cc1OC,5.35%
24,CCN(CC)CCOC(c1ccccc1)c1ccc(C)cc1 (stereo not given),13.5% (active)

row,Compound,inhibition
1,COc1ccc(NC(=O)CN2CCN(CC(=O)Nc3ccccc3F)CC2)cc1OC,-7.08%
2,CCOC(=O)c1[nH]c2cc(OC)c(OC)cc2c1NC(=O)c1ccc2c(c1)OCO2,17.8% (active)
3,CCn1c(SCC(=O)N/N=C/C=C/c2ccco2)nc2ccccc21,-1.16%
4,CC(=O)Oc1cccc(N2C(=O)c3ccccc3C2=O)c1,-6.78%
5,O=C(O)c1ccccc1-c1ccccc1C(=O)Nc1cccc(Br)c1,0.35%
6,CCn1c(Cc2ccccc2)nnc1SCc1cccc(C(=O)O)c1,1.34%
7,COc1ccc2ccccc2c1C1CC(=O)N2CN(C3CCCCC3)CSC2=C1C#N (stereo not given),7.17%
8,COc1ccc(NC2=C(Cl)C(=O)N(c3ccccc3)C2=O)c(OC)c1,4.46%
9,Cc1cccc(C)c1NC(=S)N/N=C1\CC2CC=CC12 (stereo not given),14.2% (active)
10,O=C(O)c1ccc(N/N=C/C2=Cc3ccccc3OC2)cc1,14.4% (active)
11,Cn1c(CSCCOc2ccccc2)n[nH]c1=S,-1.84%
12,COc1cccc(N=Nc2c(=O)[nH]n3c(=O)c4c([nH]c23)CCC4)c1,5.17%
13,CNC(=S)N/N=C/c1ccc(-c2cccc(C(=O)O)c2)o1,6.34%
14,CC1(C)CC(=O)C=C(NNC(=O)c2cccnc2)C1,-2.32%
15,CSC1=NCCN1C(=O)c1c(-c2ccccc2Cl)noc1C,-1.36%
16,CC(C)(C)NC(=S)Nc1ccc(Br)cc1,1.07%
17,C#CCn1c(-c2ccccc2)ccc(C#N)c1=O,1.35%
18,COC(=O)c1ccccc1NC(=O)CCS(=O)(=O)c1ccc(Br)s1,6.53%
19,O=C1c2ccccc2C(=O)N1CC(=O)N1c2ccccc2Sc2ccccc21,-6.14%
20,CCC(C)(C)n1nnnc1CN1CCC(n2c(C)nc3cc(C(F)(F)F)ccc32)CC1,2.13%
21,CC1(C)CC(=O)c2c(oc3cc(O)c(O)cc23)C1,-1.56%
22,CCS(=O)(=O)N1CCC(C(=O)N2CCN(Cc3ccccc3)CC2)CC1,-4.26%
23,CCCN1C(=O)c2cc(C(=O)Nc3ccc(OC)cc3OC)ccc2C1Nc1ccc(OC)cc1OC (stereo not given),-6.94%
